In PubChem BioAssay (NCATS):
Records with an inconclusive call do not appear. The source made the active and inactive calls. Unless noted, calls come from the whole dose curve; as a rule, active = well fitted curve in the direction sought with a large enough effect; inconclusive = small, poorly fitted or top-dose-only effect, or another doubt; inactive = no such curve, though single readings can be large; an effect the other way counts as inactive or inconclusive.

What was measured:
[1] = biological target: Transient receptor potential cation channel subfamily V member 1 (Homo sapiens) (UniProt Q8NER1); experiment: HTS Assay for Compounds that Act as Enhancers of the Vanilloid Receptor 1 (AID 488979); note: 0% is about no effect
Summary of the method: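 TRPV1-expressing cells loaded with Fluo-8 calcium dye; compounds added and calcium influx read kinetically for 3 min (agonist phase), then capsaicin at EC20 added and read 2 min more for enhancement. Fluorescence ex 480/em 520 nm.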

[2] = biological target: D(1A) dopamine receptor (Homo sapiens) (UniProt P21728); experiment: HTS Assay for Allosteric Agonists of the Human D1 Dopamine Receptor: Primary Screen for Agonists (AID 488981); note: 0% is about no effect
Summary of the method: (§1)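 Tetracycline-induced HEK293 T-REx cells force-coupled to calcium signalling were incubated overnight at 30 C and dye-loaded at room temperature. Calcium flux over 180 s after compound addition flagged agonists; a further 180 s read after EC20 dopamine flagged potentiators.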

[3] = biological target: D(1A) dopamine receptor (Homo sapiens) (UniProt P21728); experiment: HTS Assay for Allosteric Agonists of the Human D1 Dopamine Receptor: Primary Screen for Potentiators (AID 488982); note: 0% is about no effect
Summary of the method: as §1

[4] = biological target: D(1A) dopamine receptor (Homo sapiens) (UniProt P21728); experiment: HTS Assay for Allosteric Agonists of the Human D1 Dopamine Receptor: Primary Screen for Antagonists (AID 488983);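 note: calcium flux response to an EC80 dopamine challenge measured with no-wash dye; nearly all actives have a fitted effect of over 65% in size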; note: potency is the fitted concentration of half-maximal effect
Summary of the method: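 Cells are induced with tetracycline and incubated overnight at 30 C, then loaded with calcium dye for 30 to 90 minutes at room temperature. Compound addition is followed by a 180 s read, then an EC80 dopamine addition and another 180 s read.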

[5] = Validation screen for small molecules that induce genotoxicity in human embryonic kidney (HEK293T) cells expressing luciferase-tagged ELG1 (AID 493106); note: 0% is about no effect
Summary of the method: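 Luminescence from an ELG1-luciferase fusion serves as the read-out, rising when genetic stress elevates ELG1 protein. HEK293T reporter cells (2,000 per well) received 23 nL compound, incubated 16 hr at 37 °C, then ONE-Glo for 30 min at room temperature.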

[6] = biological target: ATPase family AAA domain-containing protein 5 (Homo sapiens) (UniProt Q96QE3); experiment: Validation screen for small molecules that inhibit ELG1-dependent DNA repair in human embryonic kidney (HEK293T) cells expressing luciferase-tagged ELG1 (AID 493107);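 note: cells co-treated with the DNA-damaging agent 5-fluorouridine alongside compound; series mostly up to about 46 µM; % is set by controls: 0 for no effect and ±100 for the full control effect; inhibitors lower the ELG1-luciferase luminescence signal; nearly all actives have a fitted effect of over 70% in size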
Chain of ATPase family AAA domain-containing protein 5 (Homo sapiens) (Q96QE3 whole entry, looked up, the tested form may be a part): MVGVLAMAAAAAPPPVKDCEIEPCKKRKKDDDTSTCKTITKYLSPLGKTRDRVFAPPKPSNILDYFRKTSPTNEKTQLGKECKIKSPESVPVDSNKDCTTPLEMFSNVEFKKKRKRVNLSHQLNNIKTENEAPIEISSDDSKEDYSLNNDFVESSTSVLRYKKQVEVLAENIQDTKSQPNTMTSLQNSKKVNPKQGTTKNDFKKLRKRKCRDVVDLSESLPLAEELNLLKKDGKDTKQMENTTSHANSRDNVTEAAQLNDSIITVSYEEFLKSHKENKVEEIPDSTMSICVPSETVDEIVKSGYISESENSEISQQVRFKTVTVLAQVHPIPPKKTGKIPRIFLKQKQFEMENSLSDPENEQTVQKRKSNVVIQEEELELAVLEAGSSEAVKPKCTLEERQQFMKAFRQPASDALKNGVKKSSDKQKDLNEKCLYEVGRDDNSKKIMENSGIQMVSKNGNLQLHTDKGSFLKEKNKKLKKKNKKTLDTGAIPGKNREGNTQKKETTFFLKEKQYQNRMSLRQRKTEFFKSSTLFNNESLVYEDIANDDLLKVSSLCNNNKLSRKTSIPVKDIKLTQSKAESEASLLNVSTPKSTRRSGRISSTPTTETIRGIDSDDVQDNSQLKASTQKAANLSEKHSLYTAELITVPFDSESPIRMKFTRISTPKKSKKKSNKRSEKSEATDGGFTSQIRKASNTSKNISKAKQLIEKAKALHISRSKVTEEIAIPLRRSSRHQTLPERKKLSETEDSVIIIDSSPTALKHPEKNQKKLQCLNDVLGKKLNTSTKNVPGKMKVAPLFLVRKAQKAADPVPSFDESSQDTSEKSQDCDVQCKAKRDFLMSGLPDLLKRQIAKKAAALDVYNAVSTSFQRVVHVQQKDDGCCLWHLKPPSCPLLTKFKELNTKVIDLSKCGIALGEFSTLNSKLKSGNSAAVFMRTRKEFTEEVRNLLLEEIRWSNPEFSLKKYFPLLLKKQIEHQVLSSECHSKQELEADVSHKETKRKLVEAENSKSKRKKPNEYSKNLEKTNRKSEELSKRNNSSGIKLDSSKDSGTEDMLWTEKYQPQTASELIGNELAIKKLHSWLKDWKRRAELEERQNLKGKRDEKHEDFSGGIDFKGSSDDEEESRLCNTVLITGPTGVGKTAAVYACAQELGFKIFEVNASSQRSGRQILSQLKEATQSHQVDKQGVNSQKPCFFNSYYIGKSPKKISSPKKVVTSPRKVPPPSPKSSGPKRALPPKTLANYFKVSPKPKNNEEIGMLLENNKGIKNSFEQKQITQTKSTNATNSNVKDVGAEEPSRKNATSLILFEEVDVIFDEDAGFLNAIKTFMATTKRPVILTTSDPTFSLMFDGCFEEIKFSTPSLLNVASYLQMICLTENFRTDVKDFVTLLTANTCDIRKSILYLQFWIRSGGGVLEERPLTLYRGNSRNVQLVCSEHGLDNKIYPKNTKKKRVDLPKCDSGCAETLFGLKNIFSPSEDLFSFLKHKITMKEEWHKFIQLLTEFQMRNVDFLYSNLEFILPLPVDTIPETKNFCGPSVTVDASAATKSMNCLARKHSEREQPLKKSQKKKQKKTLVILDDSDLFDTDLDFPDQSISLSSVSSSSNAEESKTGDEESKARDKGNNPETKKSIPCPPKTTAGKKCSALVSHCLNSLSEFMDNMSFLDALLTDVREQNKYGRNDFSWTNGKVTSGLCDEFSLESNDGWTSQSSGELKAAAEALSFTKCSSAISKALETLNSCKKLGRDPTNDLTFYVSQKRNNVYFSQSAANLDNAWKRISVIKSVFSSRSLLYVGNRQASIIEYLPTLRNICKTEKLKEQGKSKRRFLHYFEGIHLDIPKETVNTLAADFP
Summary of the method: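 Luminescence from ONE-Glo, developed 30 min at room temperature, served as read-out of ELG1-luciferase levels. Beforehand, reporter HEK293T cells received 5-fluorouridine plus test compound for 16 hr at 37 °C.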

[7] = biological target: Thyrotropin-releasing hormone receptor (Homo sapiens) (UniProt P34981); experiment: qHTS for Small Molecule Agonists and Allosteric Enhancers of Human TRH Receptor: Validation Screen for Agonists (AID 493127;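 active = calcium activation more than 3 SD above the typical response in the agonist read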;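 note: intracellular calcium rise by fluo-8 fluorescence before TRH EC20 addition; 0% is about no effect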); conditions: TRH receptor agonist cell assay; at 2 µM; stronger effect = higher value
Chain of Thyrotropin-releasing hormone receptor (Homo sapiens) (P34981 whole entry, looked up): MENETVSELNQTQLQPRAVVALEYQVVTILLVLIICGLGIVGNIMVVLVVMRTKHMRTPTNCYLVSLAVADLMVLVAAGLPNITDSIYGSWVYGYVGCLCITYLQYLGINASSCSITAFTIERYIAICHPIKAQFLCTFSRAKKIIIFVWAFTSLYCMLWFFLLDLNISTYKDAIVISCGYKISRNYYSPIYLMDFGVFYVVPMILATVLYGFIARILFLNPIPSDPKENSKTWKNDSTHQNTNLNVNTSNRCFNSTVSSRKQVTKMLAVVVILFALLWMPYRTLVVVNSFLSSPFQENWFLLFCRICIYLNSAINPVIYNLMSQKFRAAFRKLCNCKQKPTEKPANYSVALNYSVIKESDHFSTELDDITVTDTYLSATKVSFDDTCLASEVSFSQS
Summary of the method: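 Cells 2000/well, 10% FCS, 18 h 33.5C/5% CO2 → fluo-8 Ca dye, RT 30 min–1.5 h → FDSS baseline 10 × 1 s → compound added → 230 cycles (1 s/cycle) agonist mode. TRH controls.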

[8] = Nrf2 qHTS screen for inhibitors: Validation (AID 493153; active = well fitted inhibition curve with a large enough effect in the main read-out, with a control signal flat, not every such curve was filed as active); conditions: Potency: luciferase luminescence; viability change: measured here: cytotoxicity max response
Summary of the method: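 Luminescence from an ARE-firefly luciferase reporter in A549 cells gives Nrf2 inhibition; an earlier CellTiter-Fluor fluorescent read flags cytotoxicity. Cells in 5% FBS OPTI-MEM received compound dilution series for 18-24 h at 37°C.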

[9] = qHTS for Inhibitors of Cell Surface uPA Generation: Validation Assay (AID 493164); note: 0% is about no effect
Summary of the method: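 RAW 264.7 cells (4000/well) were plated overnight, then exposed for 18 h at 37 C, 5% CO2 to compounds in a 7-point 1:5 titration (2.45 nM–38.3 uM final). Intracellular ATP was read by ATP-Lite luminescence.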

[10] = Validation screen for small molecules that induce DNA re-replication in SW480 colon adenocarcinoma cells (AID 504364); note: 0% is about no effect
Summary of the method: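 250 cells/well; compound pinned in; 48 hr, 37 C, 5% CO2; Hoechst added, 40 min; nuclear fluorescence imaged, 405 ex / 500-530 em; re-replication scored as increase in high-intensity nuclei.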

[11] = biological target: Peptidyl-prolyl cis-trans isomerase NIMA-interacting 1 (Homo sapiens) (UniProt Q13526); experiment: qHTS Validation Assay to Find Inhibitors of Pin1 (AID 504536; active = well fitted inhibition curve with a large enough effect in the polarisation, with a control signal flat, not every such curve was filed as active; the % refers to the polarisation;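 note: 0% = full Pin1 enzyme wells and -100% = no-enzyme wells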)
Chain of Peptidyl-prolyl cis-trans isomerase NIMA-interacting 1 (Homo sapiens) (Q13526 whole entry, looked up): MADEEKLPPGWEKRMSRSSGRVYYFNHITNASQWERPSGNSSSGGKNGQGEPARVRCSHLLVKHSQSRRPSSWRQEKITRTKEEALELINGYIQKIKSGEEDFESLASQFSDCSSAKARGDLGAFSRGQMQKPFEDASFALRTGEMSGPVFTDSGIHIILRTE
Summary of the method: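 Fluorescence polarization competition: compounds (titration) displace HiFluor-488-labeled Pin1-1b peptide from Pin1 (0.3 uM final) in pH 7.5 HEPES buffer with DTT, 10 min at room temperature; %Activity normalized to no-enzyme wells, curves fitted.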

[12] = biological target: Phosphoglycerate kinase, glycosomal (Trypanosoma brucei brucei) (UniProt P07378); experiment: qHTS Validation Assay to Find Inhibitors of Phosphoglycerate Kinase (AID 504547); note: potency is the fitted concentration of half-maximal effect
Summary of the method: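 Substrate/PGK mix plus compound; reaction started with GAPDH (100nM final) to form 1,3-BPG; 60 min RT; Kinase-Glo Plus 10 min; luminescence. TEA 100mM pH 7.6, MgCl2 5mM, Tween-20 0.01%.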

[13] = biological target: phosphoglycerate mutase (Leishmania major) (UniProt Q4Q090); experiment: qHTS Validation Assay to Find Inhibitors of Phosphoglycerate Mutase (AID 504548); conditions: Potency: inhibition qHTS;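 note: end-point luminescence from Kinase-GloPlus after the PGAM reaction; series mostly up to about 58 µM; % is set by controls: 0 for no effect and ±100 for the full control effect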
Chain of phosphoglycerate mutase (Leishmania major) (Q4Q090 1-553): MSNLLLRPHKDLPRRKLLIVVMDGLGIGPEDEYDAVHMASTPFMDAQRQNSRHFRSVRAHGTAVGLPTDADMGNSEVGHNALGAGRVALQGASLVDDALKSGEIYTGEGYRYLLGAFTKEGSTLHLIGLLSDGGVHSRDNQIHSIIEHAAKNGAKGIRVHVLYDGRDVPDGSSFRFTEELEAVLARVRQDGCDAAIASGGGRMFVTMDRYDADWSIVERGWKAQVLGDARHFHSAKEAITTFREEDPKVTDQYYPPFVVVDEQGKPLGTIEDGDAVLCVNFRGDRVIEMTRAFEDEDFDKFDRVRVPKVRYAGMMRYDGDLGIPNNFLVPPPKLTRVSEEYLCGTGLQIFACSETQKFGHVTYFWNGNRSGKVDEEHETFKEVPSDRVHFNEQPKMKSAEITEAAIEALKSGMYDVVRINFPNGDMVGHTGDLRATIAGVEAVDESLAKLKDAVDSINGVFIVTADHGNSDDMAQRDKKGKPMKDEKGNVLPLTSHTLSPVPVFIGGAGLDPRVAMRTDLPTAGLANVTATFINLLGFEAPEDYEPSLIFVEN
Summary of the method: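 Inhibition of L. major PGAM was assessed by Kinase-GloPlus luminescence following a 45-minute room-temperature reaction with enzyme at 1.25nM final.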

[14] = biological target: Ubiquitin carboxyl-terminal hydrolase 1 (Homo sapiens) (UniProt O94782); experiment: Inhibitors of USP1/UAF1: Pilot qHTS (AID 504865);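 note: rhodamine fluorescence freed from ubiquitin-rhodamine substrate followed over time; top concentration of the series differs between compounds; % is set by controls: 0 for no effect and ±100 for the full control effect; nearly all actives have a fitted effect of over 35% in size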
Chain of Ubiquitin carboxyl-terminal hydrolase 1 (Homo sapiens) (O94782 whole entry, looked up): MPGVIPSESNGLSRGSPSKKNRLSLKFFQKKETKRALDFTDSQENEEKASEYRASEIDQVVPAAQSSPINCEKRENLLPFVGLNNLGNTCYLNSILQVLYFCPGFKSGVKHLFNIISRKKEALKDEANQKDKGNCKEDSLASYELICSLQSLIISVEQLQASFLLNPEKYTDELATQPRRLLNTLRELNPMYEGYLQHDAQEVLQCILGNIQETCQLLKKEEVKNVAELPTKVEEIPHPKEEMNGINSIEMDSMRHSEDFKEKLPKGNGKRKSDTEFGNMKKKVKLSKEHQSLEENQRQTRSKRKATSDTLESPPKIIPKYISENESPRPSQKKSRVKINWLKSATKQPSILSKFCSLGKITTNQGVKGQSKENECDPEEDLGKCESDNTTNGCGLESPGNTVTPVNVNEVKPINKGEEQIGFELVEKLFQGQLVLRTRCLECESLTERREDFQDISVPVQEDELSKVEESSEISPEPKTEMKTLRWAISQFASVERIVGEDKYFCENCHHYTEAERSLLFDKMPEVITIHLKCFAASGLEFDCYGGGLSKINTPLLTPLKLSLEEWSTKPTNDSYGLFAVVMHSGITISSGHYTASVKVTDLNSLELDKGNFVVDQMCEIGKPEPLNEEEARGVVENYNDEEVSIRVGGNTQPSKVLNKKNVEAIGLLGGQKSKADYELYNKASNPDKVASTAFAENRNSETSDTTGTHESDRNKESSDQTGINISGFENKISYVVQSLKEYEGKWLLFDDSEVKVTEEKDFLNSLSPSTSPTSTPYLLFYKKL
Summary of the method: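 In 50mM HEPES pH 7.8 containing 0.5mM EDTA, 1mM TCEP, 0.1 mg/ml BSA and 0.01% Tween-20, 1nM USP1/UAF1 is exposed to compound for 15 min, then Ub-Rho (150nM final) is added and fluorescence is read over time.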

[15] = qHTS for Inhibitors of ATXN expression: Validation of Cytotoxic Assay (AID 588349); note: % is set by controls: 0 for no effect and ±100 for the full control effect
Summary of the method: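 Read-out: ATP-based luminescence (CellTiter Glo) reflecting viability of HEK293 cells after 72 hr incubation at 37 degrees C with a concentration series of each compound.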

[16] = qHTS for Inhibitors of ATXN expression: Validation (AID 588378); note: series mostly up to about 57 µM; % is set by controls: 0 for no effect and ±100 for the full control effect; nearly all actives have a fitted effect of over 75% in size
Summary of the method: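 Compounds were pinned onto attached HEK293 cells carrying an ATXN2-firefly luciferase construct and incubated 24 hrs at 37 degrees C. Each well then received a fluorescent viability reagent followed by luciferase substrate for end-point luminescence.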

[17] = biological target: Tyrosyl-DNA phosphodiesterase 1 (Homo sapiens) (UniProt Q9NUW8); experiment: Confirmation Assay for Inhibitors of Tyrosyl-DNA Phosphodiesterase (TDP1) (AID 489007); conditions: recombinant human TDP1 enzymatic activity, dose-response; note: potency is the fitted concentration of half-maximal effect; nearly all actives have a fitted effect of over 40% in size
Summary of the method: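 Tdp1 1 nM + cpd, 15 min RT; add biotin/phosphotyrosine-FITC oligo 15 nM, 5 min RT; add AS donor/acceptor beads 10 ug/ml, 10 min RT; read AlphaScreen. No-enzyme wells = max signal.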

[18] = biological target: Galactokinase (Homo sapiens) (UniProt P51570); experiment: qHTS Validation Assay for Inhibitors of Human Galactokinase (GALK) (AID 493189); note: 0% is about no effect
Chain of Galactokinase (Homo sapiens) (P51570 whole entry, looked up): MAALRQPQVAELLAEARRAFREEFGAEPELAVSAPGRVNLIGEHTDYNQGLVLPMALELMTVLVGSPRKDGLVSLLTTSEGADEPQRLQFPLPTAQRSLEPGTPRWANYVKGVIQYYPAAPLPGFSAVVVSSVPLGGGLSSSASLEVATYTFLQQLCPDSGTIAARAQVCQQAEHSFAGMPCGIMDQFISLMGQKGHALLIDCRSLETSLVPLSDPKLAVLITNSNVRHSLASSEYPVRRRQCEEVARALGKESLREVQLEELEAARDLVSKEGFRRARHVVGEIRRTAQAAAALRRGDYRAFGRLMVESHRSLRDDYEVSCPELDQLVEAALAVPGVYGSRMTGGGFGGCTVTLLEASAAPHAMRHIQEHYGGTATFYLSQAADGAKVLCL
Summary of the method: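 5 nM GALK / 100 uM galactose / 35 uM ATP, 20 mM HEPES pH8.0, 5 mM MgCl2, 60 mM NaCl, 1 mM DTT, 0.01% BSA (final). RT 1 h; Kinase-Glo Plus luminescence.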

[19] = biological target: Thyrotropin receptor (Homo sapiens) (UniProt P16473); experiment: qHTS Assay for Antagonists of the Thyroid Stimulating Hormone Receptor (AID 488980); note: series mostly up to about 58 µM; 0% is about no effect
Chain of Thyrotropin receptor (Homo sapiens) (P16473 whole entry, looked up): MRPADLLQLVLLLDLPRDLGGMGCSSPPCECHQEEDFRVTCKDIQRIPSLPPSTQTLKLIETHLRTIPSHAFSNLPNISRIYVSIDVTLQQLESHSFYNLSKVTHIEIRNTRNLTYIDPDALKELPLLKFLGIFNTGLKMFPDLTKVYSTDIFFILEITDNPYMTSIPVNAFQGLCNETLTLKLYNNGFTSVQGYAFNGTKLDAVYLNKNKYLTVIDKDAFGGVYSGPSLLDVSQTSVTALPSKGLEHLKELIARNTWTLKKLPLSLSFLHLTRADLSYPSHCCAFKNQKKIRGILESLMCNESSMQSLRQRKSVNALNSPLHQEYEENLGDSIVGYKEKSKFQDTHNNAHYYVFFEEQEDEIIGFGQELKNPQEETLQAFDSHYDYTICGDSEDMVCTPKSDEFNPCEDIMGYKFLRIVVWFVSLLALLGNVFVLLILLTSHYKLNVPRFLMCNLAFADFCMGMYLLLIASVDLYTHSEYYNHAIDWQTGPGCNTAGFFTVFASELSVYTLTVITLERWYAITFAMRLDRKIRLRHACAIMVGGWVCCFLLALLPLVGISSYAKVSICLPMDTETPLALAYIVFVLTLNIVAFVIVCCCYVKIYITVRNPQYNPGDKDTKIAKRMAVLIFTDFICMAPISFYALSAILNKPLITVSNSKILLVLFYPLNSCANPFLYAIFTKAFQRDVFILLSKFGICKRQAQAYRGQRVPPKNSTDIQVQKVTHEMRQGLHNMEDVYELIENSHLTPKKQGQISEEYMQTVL
Summary of the method: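 Readout is cAMP by HTRF competition between cellular cAMP and cAMP-d2 for a cryptate-labelled antibody. Antagonism was assessed in TSHR-transfected HEK293 cells stimulated with 4 nM TSH (EC80, final) in the presence of RO 20-1724.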

CN(C)C(=O)/N=N/C(=O)N(C)C
inactive: outcome [1] | Potency [2] | Potency [3] | Potency [4] | Potency [5] | Potency [6] | activation [7] 0.75% | Potency [8] | outcome [9] | Potency [10] | Potency [11] | Potency [12] | Potency [13] | Potency [14] | Potency [15] | Potency [16]
1.53%: viability change [8]

Cc1nc(N=Nc2ccc(S(=O)(=O)O)cc2S(=O)(=O)O)c(COP(=O)(O)O)c(C=O)c1O
-3.73%: viability change [8]
inactive: outcome [1] | Potency [2] | Potency [3] | Potency [4] | Potency [5] | Potency [6] | activation [7] 0.938% | Potency [8] | outcome [9] | Potency [18] | Potency [10] | Potency [12] | Potency [13] | Potency [14] | Potency [15] | Potency [16]
active: Potency [17] 7.08 µM

NOCC(=O)O
18.2%: viability change [8]
inactive: outcome [1] | outcome [19] | Potency [2] | Potency [4] | activation [7] 0.25% | Potency [8] | outcome [9] | Potency [18] | Potency [10] | Potency [11] | Potency [12] | Potency [13] | Potency [14] | Potency [15] | Potency [16]

CCCCOc1cc(CC2CNC(=O)N2)ccc1OC (stereo not given)
inactive: outcome [1] | Potency [2] | Potency [3] | Potency [4] | Potency [5] | Potency [6] | activation [7] 0.75% | Potency [8] | outcome [9] | Potency [18] | Potency [10] | Potency [11] | Potency [12] | Potency [13] | Potency [14] | Potency [15] | Potency [16]
4.87%: viability change [8]

OC[C@H]1NC[C@@H](O)[C@@H]1O
inactive: outcome [1] | Potency [2] | Potency [3] | Potency [4] | Potency [5] | Potency [6] | activation [7] 1.19% | Potency [8] | outcome [9] | Potency [18] | Potency [10] | Potency [11] | Potency [12] | Potency [13] | Potency [14] | Potency [15] | Potency [16]
4.02%: viability change [8]

NCC(O)c1ccc(O)c(O)c1 (stereo not given)
inactive: outcome [1] | Potency [2] | Potency [3] | Potency [5] | Potency [8] | outcome [9] | Potency [18] | Potency [10] | Potency [11] | Potency [13] | Potency [14] | Potency [15] | Potency [16]
3.36%: viability change [8]
active: Potency [4] 14.1 µM | Potency [12] 4.78 µM

Nc1ccc(N2C(=O)c3ccccc3C2=O)c(Cl)c1
inactive: outcome [1] | Potency [2] | Potency [3] | Potency [4] | Potency [5] | Potency [6] | activation [7] -4.94% | Potency [8] | outcome [9] | Potency [18] | Potency [10] | Potency [11] | Potency [12] | Potency [13] | Potency [14] | Potency [15] | Potency [16]
-6.09%: viability change [8]

CCCn1c(=O)c2[nH]c(C3CCCC3)nc2n(CCC)c1=O
-6.17%: viability change [8]
inactive: outcome [1] | Potency [2] | Potency [3] | Potency [4] | Potency [5] | activation [7] -3.88% | Potency [8] | outcome [9] | Potency [18] | Potency [11] | Potency [12] | Potency [13] | Potency [14] | Potency [15] | Potency [16]

CC1CCN=C(N)S1 (stereo not given)
inactive: outcome [1] | outcome [19] | Potency [2] | Potency [5] | Potency [6] | activation [7] -2.88% | Potency [8] | outcome [9] | Potency [10] | Potency [11] | Potency [12] | Potency [13] | Potency [14] | Potency [15] | Potency [16]
9.66%: viability change [8]

O=C(O)Cc1ccc(O)c(O)c1
9.81%: viability change [8]
inactive: outcome [1] | Potency [2] | Potency [3] | Potency [4] | Potency [5] | Potency [6] | activation [7] 0.938% | Potency [8] | Potency [10] | Potency [11] | Potency [12] | Potency [13] | Potency [14] | Potency [15] | Potency [16]

CC(C)(C)c1cc(/C=C(\C#N)C(N)=S)cc(C(C)(C)C)c1O
inactive: outcome [1] | outcome [19] | Potency [3] | activation [7] 10.6% | outcome [9] | Potency [18] | Potency [10] | Potency [12] | Potency [13]

N#C/C(=C\c1ccc(O)c(O)c1)C(=O)NCCCNC(=O)/C(C#N)=C/c1ccc(O)c(O)c1
inactive: outcome [1] | outcome [19] | Potency [2] | Potency [4] | Potency [5] | activation [7] -0.0625% | outcome [9] | Potency [16]

Nn1nnc2ccccc21
inactive: outcome [1] | Potency [2] | Potency [3] | Potency [4] | Potency [5] | Potency [6] | activation [7] 1.12% | Potency [8] | outcome [9] | Potency [10] | Potency [11] | Potency [12] | Potency [13] | Potency [15] | Potency [16]
-0.567%: viability change [8]

CN(C)CCC(c1ccc(Br)cc1)c1ccccn1 (stereo not given)
3.82%: viability change [8]
inactive: outcome [1] | Potency [2] | Potency [3] | Potency [4] | Potency [5] | Potency [6] | Potency [8] | outcome [9] | Potency [18] | Potency [10] | Potency [11] | Potency [12] | Potency [14] | Potency [15]

C[C@H](O)C(=O)C1=Nc2c(nc(N)[nH]c2=O)NC1
inactive: outcome [1] | outcome [19] | Potency [3] | Potency [4] | Potency [5] | Potency [6] | activation [7] 1.06% | Potency [8] | outcome [9] | Potency [18] | Potency [10] | Potency [11] | Potency [12] | Potency [13] | Potency [16]
8.34%: viability change [8]

CC1CCN(CC[C@H]2CCCN2S(=O)(=O)c2cccc(O)c2)CC1
inactive: outcome [1] | Potency [2] | Potency [3] | Potency [4] | Potency [6] | activation [7] 2.44% | Potency [8] | outcome [9] | Potency [18] | Potency [10] | Potency [11] | Potency [12] | Potency [13] | Potency [14] | Potency [15] | Potency [16]
8.25%: viability change [8]
